# From PubChem BioAssay (NCATS)
# Records with an inconclusive call do not appear. The source made the active and inactive calls. Calls follow the shape of the dose curve; as a rule, active = well fitted inhibition curve with a large enough effect; inconclusive = small, poorly fitted or top-dose-only effect; inactive = flat fitted curve, though single readings scatter.
# Tested on: CRL-7250
# Experiment: qHTS assay to identify novel small-molecules to repurpose for Merkel cell carcinoma treatment (AID 1296009); also: nearly all actives have a fitted effect of over 60% in size
# Settings: MCC and control cell lines, CellTiter-Glo viability, 72 h; series mostly up to 92 µM; activity change, negative = cytotoxicity: at the top concentration
# Outline: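 CellTiter-Glo luminescence after 72 hr compound exposure at 37 degree celsius gave cell viability. Libraries NPC and MIPE were run as 8- and 11-point dose responses; RLUs normalized to DMSO (negative) and no-cell (cytotoxicity) controls.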
row,Compound,outcome
1,O=C(O)c1cc(C(F)(F)F)ccc1N1CC[C@H](OCc2ccccn2)C1,inactive
2,COc1c2c(c(C)c3c1C(=O)OC3)OC1(C)CC(O)C(C(C)(C)O)C(C)(CCC(=O)O)C1C2 (stereo not given),inactive [at 17.4 µM]
3,O=c1c2ccccc2nc2n1CCC2O (stereo not given),inactive [at 92 µM]
4,COc1ccc2c(c1)O[C@H](O[C@@H]1O[C@H](CO)[C@@H](O)[C@H](O)[C@H]1O)C(=O)N2,inactive
5,CC1=C2C(=O)C=C(CO)[C@@H]2[C@H]2OC(=O)[C@H](C)[C@@H]2[C@@H](O)C1,inactive
6,CC1CCC2C(C)(C)C(O)CCC2(C)C12Cc1c(O)cc3c(c1O2)CN(C(CCCN=C(N)N)C(=O)O)C3=O (stereo not given),inactive [at 17.4 µM]
7,COC1CC(=O)C23C(=O)NC(CC(C)C)C2C(C)C(C)=CC3/C=C(\C)CCC1O (stereo not given),inactive [at 17.4 µM]
8,O=C(O)CC1(O)C(=O)Nc2ccccc21 (stereo not given),inactive [at 92 µM]
9,COc1cc(CCCO)ccc1O[C@@H]1O[C@H](CO)[C@@H](O)[C@H](O)[C@H]1O,inactive
10,CC(C#N)C(C)O[C@@H]1O[C@H](CO)[C@@H](O)[C@H](O)[C@H]1O (stereo not given in full),inactive
11,COC(=O)c1cc(Br)cnc1N1CCC(NC2CCCCC2)C(O)C1 (stereo not given),inactive
12,C=C(C(=O)O)[C@@H]1CC[C@H](C)[C@@H]2CC(=O)C(C)=C2C1,inactive
13,C=C1CC[C@@H]2[C@@](C)(CO[C@@H]3O[C@H](CO)C(O)[C@H](O)C3O)[C@H](O)CC[C@@]2(C)[C@@H]1CC/C(C)=C/CO (stereo not given in full),inactive [at 9.27 µM]
14,O=C(OC[C@H]1O[C@@H](Oc2ccccc2COC(=O)C2(O)C=CCCC2O)[C@H](O)[C@@H](O)[C@@H]1O)c1ccccc1 (stereo not given in full),inactive [at 17.4 µM]
15,N#CCc1ccc(O)cc1O[C@@H]1O[C@H](CO)[C@@H](O)[C@H](O)[C@H]1O,inactive
16,C/C=C(/C)C(=O)O[C@H]1C[C@]2(C)O[C@@H]2[C@@H](OC(C)=O)[C@@]2(C)CC[C@@](O)(C(C)C)[C@H]12,inactive
17,C[C@@H]1O[C@@H](O[C@H]2[C@H](O)[C@@H](O)[C@H](OC[C@H]3O[C@@H](OC(=O)[C@]45CCC(C)(C)C[C@H]4C4=CCC6[C@@]7(C)C[C@@H](O)[C@H](O)[C@@](C)(CO)C7[C@H](O)C[C@@]6(C)[C@]4(C)CC5)[C@H](O)[C@@H](O)[C@@H]3O)O[C@@H]2CO)[C@H](O)[C@H](O)[C@H]1O (stereo not given in full),inactive [at 9.27 µM]
18,CC1(C(=O)O)CCCC2(C)C3CCC4CC3(CCC12)CC4C(=O)O (stereo not given),inactive
19,COC(O)(CC(C)C)C1Oc2cc(C)[nH]c(=O)c2O1 (stereo not given),inactive
20,C[C@@H]1O[C@@H](O[C@H]2[C@H](OC(=O)[C@]34CCC(C)(C)C[C@H]3C3=CCC5[C@@]6(C)C[C@H](O)[C@H](O[C@@H]7O[C@H](CO)[C@@H](O[C@H]8OC[C@](O)(CO)[C@H]8O)[C@H](O)[C@H]7O)[C@@](C)(CO)C6[C@H](O)C[C@@]5(C)[C@]3(C)C[C@H]4O)OC[C@H](O)[C@@H]2O)[C@H](O)[C@H](O)[C@H]1O[C@@H]1OC[C@@H](O)[C@H](O[C@@H]2OC[C@](O)(CO)[C@H]2O)[C@H]1O (stereo not given in full),inactive [at 9.27 µM]

row,Compound,outcome
1,CC1C(O)C(O)C2C(C(=O)OCCc3ccc(O)cc3)=COC(O[C@@H]3O[C@H](CO)[C@@H](O)[C@H](O)[C@H]3O)C12 (stereo not given in full),inactive [at 17.4 µM]
2,CC(C)(Oc1ccc(-c2nc3cc(Cl)ccc3s2)cc1)C(=O)O,inactive
3,COC(=O)C[C@H]1C(C)(C)[C@H](OC(=O)C(C)C)[C@@]2(O)C(=O)[C@]1(C)C1CC[C@]3(C)C(CC(=O)O[C@H]3c3ccoc3)[C@]13O[C@@H]32 (stereo not given in full),inactive [at 17.4 µM]
4,C/C=C/C=C/C(CC(=O)O)Nc1ccc(C=O)cc1 (stereo not given),inactive
5,COc1ccc(C)c2sc(NC(=O)c3ccncc3)nc12,inactive
6,C[C@@H]1CC[C@@]23CC[C@]4(C)[C@@](C=CC5[C@@]6(C)CC[C@H](O)C(C)(C)C6CC[C@]54C)(OC2=O)C3[C@H]1C (stereo not given in full),inactive [at 17.4 µM]
7,CC(=O)OC1CC(=O)C2(C)C3CC4=C(OC(C)CC4=O)OC3(C)CCC2C1(C)C (stereo not given),inactive [at 17.4 µM]
8,C=CC(C)(O)CC/C=C(\C)C1CC=C(C)C(=O)O1 (stereo not given),inactive
9,COCCOc1cnc2ccn([C@H](C)c3nnc4c(F)cc(-c5cnn(C)c5)cn34)c(=O)c2c1,inactive
10,CC1CCCCCCCc2cc(O)cc(O)c2C(=O)O1 (stereo not given),inactive
11,CC(NC(=O)[C@H](Cc1ccccc1)NC(=O)OCc1ccccc1)C(=O)CF (stereo not given in full),inactive
12,O=C(/C=C/N1C[C@@H]2C[C@@H]1CN2c1ccccn1)c1ccccc1O,inactive
13,CC1(C)C2CC[C@]3(C)C(C(=O)C=C4[C@H]5C[C@@](C)(C(=O)O)CC[C@]5(C)CC[C@]43C)[C@@]2(C)CC[C@@H]1O (stereo not given in full),inactive [at 17.4 µM]
14,COC(=O)[C@@H](NC(=O)[C@H](CC(C)C)NC(=O)N(Cc1ccccc1)C[C@@H](O)[C@H](Cc1ccccc1)NC(=O)OC(C)(C)C)C(C)C,inactive [at 9.27 µM]
15,CC1CC=C2C1CC1(O)C(=O)CC2(C)C1(C)CO (stereo not given),inactive
16,CC(=O)OC/C(=C/C(=O)O)CC[C@@H]1C(C)=CC(=O)[C@@H]2C(C)(C)CCC[C@@]12C,inactive
17,C[C@@H]1O[C@@H](O[C@H]2[C@H](O[C@H]3[C@H](O[C@H]4CC[C@@]5(CO)C(CC[C@]6(C)C5CC=C5C7CC(C)(C)C[C@@H](O)[C@]7(C)CC[C@]56C)C4(C)C)O[C@H](C(=O)O)[C@@H](O)[C@@H]3O)OC[C@@H](O)[C@@H]2O)[C@H](O)[C@H](O)[C@H]1O (stereo not given in full),inactive [at 9.27 µM]
18,C=C1CC23CC(=O)C4C(CO)(CO)CCCC4(C)C2CCC1C3 (stereo not given),inactive
19,COc1cc([C@@H](O[C@@H]2O[C@H](CO)[C@@H](O)[C@H](O)[C@H]2O)[C@@H]2CO[C@H](c3ccc(O)c(OC)c3)[C@H]2CO)ccc1O,inactive [at 17.4 µM]
20,CC(=O)OC[C@]12[C@H](OC(C)=O)[C@H](OC(=O)c3ccccc3)[C@@H]3[C@@H](OC(C)=O)[C@]1(OC3(C)C)[C@H](C)C[C@H](OC(C)=O)[C@@H]2OC(=O)c1ccccc1,inactive [at 17.4 µM]
